# The whole screen tested about 350,000 compounds, of which about 5,500 (1.6%) were called active.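 How the source made its calls: active means significant combined selectivity score with lowered wild-type GFP, culture density cut under 30%, mutant RFP and density less affected; inactive means any of these conditions unmet.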 Only a selection was taken, and actives are over-represented in it overall.
# Assay: GFP drop in mixed WT/humanized-ribosome E. coli culture – GFP/RFP fluorescence, OD600, single point, bacterial rRNA inhibitor project, primary screen (AID 720706)
# Conditions: E. coli WT GFP vs humanized-ribosome RFP mutants, 24 h; GFP signal change (wild-type ribosome): stronger effect = lower value, DMSO median 0, no signal -100; OD600 change: measured here: OD600 growth, DMSO median 0, no signal -100; RFP signal change: measured here: RFP humanized mutant strains, DMSO median 0, no signal -100, concentration not given here
SMILES,GFP signal change (wild-type ribosome),OD600 change,RFP signal change
CN[C@H]1C[C@H]2c3[nH]c4c(-c5ccccc5)cccc4c3CCN2C(=O)[C@H]1[C@H](C)O,-35.6% (inactive),-70.1%,-2.51%
O=C(C[C@@H]1C[C@H]2c3cc(NS(=O)(=O)c4ccc(F)cc4)ccc3O[C@H]2[C@H](CO)O1)NCCc1ccccc1,0.771% (inactive),-17.4%,2.06%
COc1ccccc1CCNC(=O)CSc1nnc2ccc(-c3cccnc3)nn12,-2.66% (inactive),7.92%,10.5%
Cc1nn(-c2ccccc2)c(C)c1/C=N/NC(=O)CSc1nc2ccccc2c(=O)n1-c1ccccc1,14.9% (inactive),17.7%,-2.02%
C[C@H]1CN([C@@H](C)CO)S(=O)(=O)c2ccc(-c3cncnc3)cc2O[C@H]1CN(C)Cc1ccncc1,0.29% (inactive),1.07%,0.44%
O=C1CN(Cc2ccccc2)C[C@H]2[C@H](c3ccc(-c4ccccc4)cc3)[C@@H](CO)N12,4.87% (inactive),-18%,11.1%
O=C(Nc1ccc(C2CC2(Cl)Cl)cc1)c1cccc([N+](=O)[O-])c1 (stereo not drawn),-27.9% (active),-19.1%,-6.25%
COc1ccc(/C=C2\SC(=S)N(CCC(=O)N3CCOCC3)C2=O)cc1OC,10.4% (inactive),16.7%,0.46%
C[C@@H](O)C#Cc1ccc([C@H]2[C@H]3CN(C(=O)c4ccc5c(c4)OCO5)CCCCN3[C@H]2CO)cc1,3.47% (inactive),-9%,2.17%
COc1ccc2c3c(n(C)c2c1)[C@H](CO)N(C(C)=O)CC31CN(Cc2ccc(Cl)cc2)C1,-5.13% (inactive),-14.3%,1.56%
O=S1(=O)CC(N2CCN(Cc3ccccc3F)CC2)CN1Cc1cn(Cc2cccc(C(F)(F)F)c2)nn1 (stereo not drawn),-29.5% (active),-22.9%,-2.53%
C[C@@H]1CCCCO[C@@H](CN(C)C(=O)Nc2cccc3ccccc23)[C@H](C)CN([C@H](C)CO)C(=O)c2cc(NS(C)(=O)=O)ccc2O1,2.97% (inactive),-14.8%,-1.87%
COc1cccc(S(=O)(=O)N2CCCCN3[C@H](CO)[C@H](c4ccc(C#CC5CC5)cc4)[C@H]3C2)c1,-57.8% (inactive),-71%,-6.51%
O=C(Nc1ccc(Cl)c(Cl)c1)c1ccccc1NC(=O)C1CC=CCC1C(=O)O (stereo not drawn),-35.4% (inactive),-49.6%,-4.13%
Cn1cccc1C(=O)NNC(=O)COc1ccc(Br)cc1,-1.7% (inactive),4.13%,0.868%
Cc1nn(C)c(C)c1S(=O)(=O)N1CCC(CO)(Cc2ccc(Cl)cc2)CC1,-22% (active),-16.9%,0.06%

SMILES,GFP signal change (wild-type ribosome),OD600 change,RFP signal change
COCCNC(=O)C[C@H]1C[C@H]2c3cc(NS(C)(=O)=O)ccc3O[C@H]2[C@H](CO)O1,3.03% (inactive),-0.685%,-2.39%
CCC(=O)N1[C@@H](CO)[C@@H](c2ccccc2)C12CN(C(=O)Cc1ccccc1)C2,2.16% (inactive),3.77%,-0.755%
Cc1ccc(S(=O)(=O)N2CC(=O)Nc3ccccc32)cc1C,-32.4% (active),-6.68%,4.37%
CC1(C)CN(CCc2ccccc2)C(=O)[C@H]1CC(=O)Nc1ccc(Br)cc1,-6.21% (inactive),0.615%,-0.505%
C(=N\Nc1ccc2ccccc2n1)/c1ccc2c(c1)OCO2,-21.9% (active),16.6%,-0.634%
COc1cccc(Cn2cc(/C=N/NC(=O)c3cc(O)cc(O)c3)c3ccccc32)c1,-27.3% (active),-17.9%,2.51%
COCC(=O)N1CC2(C1)CN(C(=O)COC)[C@@H](CO)c1c2c2ccc(OC)cc2n1C,4.63% (inactive),7.89%,0.659%
COc1ccc2c3c([nH]c2c1)[C@@H](CO)N(C(=O)C1CC1)CC31CCN(C(=O)c2ccncc2)CC1,4.87% (inactive),6.99%,-3.09%
CCCNC(=O)N1CC2(C1)[C@H](c1ccccc1)[C@@H](CO)N2C(=O)C1CC1,2.01% (inactive),4.92%,-0.981%
CCN1CCN(c2nc(Nc3cccc(F)c3)nc(N)c2[N+](=O)[O-])CC1,1.28% (inactive),-14.8%,-3.28%
COc1ccc(CN(C)C[C@@H]2Oc3ccc(NS(=O)(=O)c4cn(C)cn4)cc3C(=O)N([C@@H](C)CO)C[C@H]2C)cc1,-0.89% (inactive),10.2%,-0.875%
O=C(O)c1ccc(N/N=C/c2cn(-c3ccccc3)nc2-c2cccs2)cc1,-27.8% (active),-18.5%,-5.29%
CC(C)[C@@H]1COCc2cnnn2CCC[C@H](C)C(=O)N1,1.6% (inactive),7.64%,1.53%
O=C(NCc1nnnn1-c1ccc(Cl)cc1)c1ccc2c(c1)OCO2,5.87% (inactive),4.9%,-2.26%
Cc1cccc(OCCC(=O)Nc2ccccc2C(N)=O)c1,-0.179% (inactive),-10.5%,0.55%

# From PubChem BioAssay AID720706 (Broad Institute, 2013)
